Measurements from PubChem BioAssay (NCI).
About 83,000 compounds went through this panel and 20% of them were active in at least one assay; those are over-represented in the sample as a whole.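 Compound tested at a single concentration for 48 hours in 96-well plates; a percent growth value below 10 was scored as active.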 The source made the active and inactive calls.

test system: CCRF-CEM leukemia; experiment: NCI-60 one-dose screen, 48 h (100 = growth as untreated, 0 = no growth, -100 = all killed); settings: 10 µM unless noted

| SMILES | growth |
| --- | --- |
| O=C(Nc1ccc(CN2CCOCC2)c(C(F)(F)F)c1)c1nc2ccc3[nH]ncc3c2c2c1CCCC2 | 84.8% (inactive) |
| CC(C)[C@H]1CCC2=C3CC[C@]45OC(=O)[C@@]6(CCC(C)(C)C[C@H]64)CC[C@@]5(C)[C@]3(C)CC[C@@]21C | 49.7% [100 µM] (inactive) |
| Cc1ccc2c(c1)/C(=N\N=C/c1cn(C(C)C)c3ccccc13)C(=O)N2 | 6.69% (active) |
| COc1ccc(C(=O)c2nccc3cc(OC)c(OC)cc23)cc1OC | 132% (inactive) |
| Nc1cc(C(=O)O)[nH]c(=S)n1 | 94.5% (inactive) |
| CC1(C)CC[C@]2(C(=O)O)CC[C@]3(C)C(=CC[C@@H]4[C@@]5(C)C/C(=C/c6cccnc6)[C@H](O)C(C)(C)[C@@H]5CC[C@]43C)[C@@H]2C1 | 1.37% [100 µM] (active) |
| ClC1=C(Cl)C(Cl)=C(Cl)C1=Cc1ccccc1 | 8.52% (active) |
| CCCCC(CCCCCC(CCCC)C1NC(C)Cc2cc(OC)c(OC)cc21)C1NC(C)Cc2cc(OC)c(OC)cc21 (stereo not drawn) | -43.3% (active) |
| COc1ccccc1S(=O)Nc1ccccc1 (stereo not drawn) | 93.6% (inactive) |
| Cc1cnc(N)nc1OCC(C)(C)CNC(=O)c1cccc(-c2ccc(S(=O)(=O)Nc3ccc4c(c3)N(C(=O)C3CC3)CCC4)cc2)c1 | 61.7% (inactive) |
| C=C(C)[C@@H]1CC[C@]2(COC(=O)c3ccccc3C(=O)O)CC[C@]3(C)[C@H](CC[C@@H]4[C@@]5(C)CC[C@H](OC(=O)c6ccccc6C(=O)O)C(C)(C)[C@@H]5CC[C@]43C)[C@@H]12 | 46.4% [100 µM] (inactive) |
| Cc1cc(N2CCCCCC2)nc(N2CCN(CC(=O)Nc3ccc4c(ccn4Cc4ccccc4)c3)CC2)n1 | 50.2% (inactive) |
| CC1(C)C(=O)/C(=C\c2cccnc2)C[C@]2(C)[C@H]3CC[C@@H]4[C@H]5[C@H](C(=O)/C=C/c6cccnc6)CC[C@]5(C(=O)O)CC[C@@]4(C)[C@]3(C)CC[C@@H]12 | -6.59% [100 µM] (active) |
| CCN(CC)CCSC(=O)C(O)(c1ccccc1)C1CCCC1 (stereo not drawn) | 118% (inactive) |
| O=C(NNc1ccc(-c2ccccc2)nn1)c1ccccc1 | 107% (inactive) |
| Cc1cc2c(C(C)C)c(O)c(O)c(C=NCc3ccoc3)c2c(O)c1-c1c(C)cc2c(C(C)C)c(O)c(O)c(C=NCc3ccco3)c2c1O | 21% (inactive) |
| c1ccc(-c2nnc(-c3c[nH]c4ncccc34)s2)cc1 | 101% (inactive) |
| Cc1ccc(-c2cc(-c3ccc(C)cc3)nc(NCCNc3ccnc4cc(Cl)ccc34)n2)cc1 | 2.06% (active) |
| Cn1cc(-c2noc(C(=O)c3cn(C)c4ncccc34)n2)c2ccccc21 | 98.1% (inactive) |

| SMILES | growth |
| --- | --- |
| Cc1cc(NN=C(c2ccc(O)cc2)c2ccc(O)cc2)c([N+](=O)[O-])cc1[N+](=O)[O-] | 119% (inactive) |
| O=C(C[n+]1ccn(CC(OCc2ccc(Cl)cc2Cl)c2ccc(Cl)cc2Cl)c1)c1ccc(F)cc1 (stereo not drawn) | -12.1% (active) |
| COc1cc(-c2nc(SCCC(C)C)nc(Nc3ccc(S(N)(=O)=O)cc3)c2C#N)cc(OC)c1OC | 14.1% (inactive) |
| CC(C)=CCC[C@](C)(O)[C@H]1CC[C@]2(C)[C@@H]1CC[C@@H]1[C@@]3(C)CC[C@H](OC(=O)CCC(=O)O)C(C)(C)[C@@H]3CC[C@]12C | 3.55% [100 µM] (active) |
| C=C(C)[C@@H]1CC[C@]2(C)[C@H](CC[C@@H]3[C@@H]([C@@](C)(O)CCC=C(C)C)CC[C@]32C)[C@@]1(C)CCC(=O)O | 0.565% [100 µM] (active) |
| O=C(CCN1CCCCC1)c1ccc2ccccc2c1 | 92.3% (inactive) |
| O=C(N/N=C/c1c(Cl)cccc1Cl)c1cccc(Nc2ccnc(C(F)(F)F)c2)c1 | 87.8% (inactive) |
| CCc1ccc(C2=C/C(=C/c3ccccc3)C(=O)N2CCc2ccc(S(N)(=O)=O)cc2)cc1 | 106% (inactive) |
| COc1cc2c(cc1OCCCCCOc1ccc(-n3c(C)nc4ccccc4c3=O)cc1)N=C[C@@H]1CCCN1C2=O | -38.3% (active) |
| CCN(CCO)CCC(=O)c1ccc([N+](=O)[O-])cc1 | 124% (inactive) |
| COc1c(B(O)O)cccc1-c1nc2ccc3[nH]ncc3c2c2c1CCC2 | 64.2% (inactive) |
| Cc1ccc(-c2cc(O)c(-c3ccc(C)cc3C)cc2O)c(C)c1 | 39.5% (inactive) |
| C=C(C)[C@@H]1CC[C@]2(c3ncc(C)o3)CC[C@]3(C)[C@H](CC[C@@H]4[C@@](C)(CCC#N)[C@H](C(=C)C)CC[C@]43C)[C@@H]12 | -11.1% [100 µM] (active) |
| Nc1nc(Nc2ccccc2)c2ncn(Cc3ccc4c(c3)OCO4)c2n1 | 66.8% (inactive) |
| CC(=O)OC[C@]12CC[C@@H](C(=O)CBr)[C@@H]1[C@H]1CC[C@@H]3[C@@]4(C)CCCNC(C)(C)[C@@H]4CC[C@@]3(C)[C@]1(C)CC2 | -32.5% [100 µM] (active) |
| C[C@@H]1C[C@H]2C(=O)O[C@@H](C)[C@H](NC(=O)[C@H](Cc3cc(F)cc(F)c3)NC(=O)Nc3ccc(Cl)cc3F)C(=O)N3C[C@H](O)C[C@H]3C(=O)N3CCN(C)C[C@H]3C(=O)N[C@@H](C)C(=O)N2C1 | 53.7% (inactive) |
| COC(=O)C(=Cc1ccccc1[N+](=O)[O-])C(=O)OC | -1.09% (active) |
| CC1Cc2c(Cl)ncnc2N(C)c2ccc(Cl)cc21 (stereo not drawn) | 19.4% (inactive) |
| CC1(C(=O)O)CCC(N)(C(=O)O)C1(C)C (stereo not drawn) | 89.7% (inactive) |
